Holding throughout (conditions): mRNA level, 48 h; actives raise or lower the signal
Read-out in assay [1]: Bcl-2 (BAD) gene, BAD (gene 572)
The assay can be described thus: LTEA_HepaRG_BAD: Life Technologies and Expression Analysis (LTEA) Assay for Bcl-2 (BAD) gene using HepaRG (AID 2283469). The method in brief:
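HepaRG, 48 h exposure, 8-pt half-log curve from 100 uM in 0.5% DMSO, duplicates. Readout: TaqMan qRT-PCR for BAD mRNA, housekeeping-normalised (ACTB/GAPDH/POLR2A); gain or loss fitted against DMSO baseline.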

Read-out in assay [2]: Bcl-2 (BAX) gene, BAX (gene 581)
The assay can be described thus: LTEA_HepaRG_BAX: Life Technologies and Expression Analysis (LTEA) Assay for Bcl-2 (BAX) gene using HepaRG (AID 2283470). The method in brief: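 Cells were thawed, plated for 48 h, moved to serum-free induction medium and dosed for 48 h (highest concentration 100 uM, half-log steps, 0.5% DMSO). Total RNA was then analysed for BAX expression by qRT-PCR.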

Read-out in assay [3]: adenosine kinase (ADK) gene, ADK (gene 132)
Description: LTEA_HepaRG_ADK: Life Technologies and Expression Analysis (LTEA) Assay for adenosine kinase (ADK) gene using HepaRG (AID 2283471). The method in brief: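 HepaRG (human liver), 48 h chemical exposure, 8-pt half-log series, top 100 uM, 0.5% DMSO vehicle. Readout: ADK mRNA by qRT-PCR vs housekeeping genes; bidirectional curve fit relative to DMSO baseline.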

Read-out in assay [4]: Alpha-fetoprotein (AFP) gene, AFP (gene 174)
The assay can be described thus: LTEA_HepaRG_AFP: Life Technologies and Expression Analysis (LTEA) Assay for Alpha-fetoprotein (AFP) gene using HepaRG (AID 2283472). The method in brief: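 Chemicals were tested on differentiated HepaRG cells for 48 hours at eight concentrations up to 100 uM, with 0.5% DMSO as vehicle. AFP expression was then quantified by qRT-PCR and analyzed for gain or loss relative to DMSO.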

Read-out in the next assay: BCL2L11 (gene 10018)
The assay can be described thus: LTEA_HepaRG_BCL2L11: Life Technologies and Expression Analysis (LTEA) Assay for Bcl-2 (BCL2L11) gene using HepaRG (AID 2283473). In a few lines:
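Differentiated human HepaRG cells were exposed 48 h in serum-free induction medium to eight half-log concentrations up to 100 uM in 0.5% DMSO, in duplicate. BCL2L11 mRNA was quantified by TaqMan qRT-PCR, normalized to ACTB, GAPDH and POLR2A; induction or repression fitted versus DMSO.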

Read-out in assay [5]: Apolipoprotein A-V (APOA5) gene, APOA5 (gene 116519)
The assay can be described thus: LTEA_HepaRG_APOA5: Life Technologies and Expression Analysis (LTEA) Assay for Apolipoprotein A-V (APOA5) gene using HepaRG (AID 2283474). The method in brief:
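Differentiated HepaRG cells in serum-free induction medium, exposed 48 h in duplicate to eight half-log concentrations topping at 100 uM (0.5% DMSO). APOA5 mRNA by Fluidigm TaqMan qRT-PCR, normalized to ACTB, GAPDH and POLR2A; bidirectional fit versus DMSO.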

Read-out in assay [6]: Apoptosis regulator Bcl-2 (Homo sapiens) (UniProt P10415)
Description: LTEA_HepaRG_BCL2: Life Technologies and Expression Analysis (LTEA) Assay for Bcl-2 gene using HepaRG (AID 2283475). In a few lines:
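Plated human HepaRG cells are exposed to test chemicals for 48 h across eight concentrations from 100 uM downward in half-log steps (0.5% DMSO). BCL2 expression is then measured by qRT-PCR with housekeeping normalisation and fitted bidirectionally against vehicle.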

Read-out in a further assay: Caspase-3 (Homo sapiens) (UniProt P42574)
The assay can be described thus: LTEA_HepaRG_CASP3: Life Technologies and Expression Analysis (LTEA) Assay for cysteine-aspartic acid protease (CASP3) using HepaRG (AID 2283477). The method in brief:
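Differentiated HepaRG cells, plated 48 h, were treated in duplicate in serum-free induction medium for 48 h with eight half-log concentrations up to 100 uM in 0.5% DMSO. CASP3 mRNA measured by qRT-PCR, normalized to ACTB, GAPDH, POLR2A.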

Read-out in assay [7]: Cytochrome P450 (CYP24A1), CYP24A1 (gene 1591)
The assay can be described thus: LTEA_HepaRG_CYP24A1: Life Technologies and Expression Analysis (LTEA) Assay for Cytochrome P450 (CYP24A1) using HepaRG (AID 2283478). In a few lines:
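HepaRG cells plated 48 h, then exposed in duplicate in serum-free induction medium for 48 h to 8-point half-log series from 100 uM in 0.5% DMSO. CYP24A1 mRNA by Fluidigm qRT-PCR, normalized to ACTB, GAPDH, POLR2A; bidirectional fit versus DMSO.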

Read-out in assay [8]: Cytochrome P450 (CYP1A2), CYP1A2 (gene 1544)
The assay can be described thus: LTEA_HepaRG_CYP1A2: Life Technologies and Expression Analysis (LTEA) Assay for Cytochrome P450 (CYP1A2) using HepaRG (AID 2283479). In a few lines: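 Differentiated human HepaRG cells in serum-free induction medium exposed 48 hours in duplicate to 8 half-log concentrations from 100 uM, 0.5% DMSO. CYP1A2 mRNA quantified by qRT-PCR, normalized to ACTB, GAPDH and POLR2A; bidirectional fitting versus DMSO.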

Read-out in assay [9]: cysteine-aspartic acid protease (CASP8), CASP8 (gene 841)
Description: LTEA_HepaRG_CASP8: Life Technologies and Expression Analysis (LTEA) Assay for cysteine-aspartic acid protease (CASP8) using HepaRG (AID 2283480). In a few lines:
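qRT-PCR readout of CASP8 mRNA, normalized to three housekeeping genes, after 48 h chemical exposure of HepaRG cells; 8-point half-log series, top 100 uM, 0.5% DMSO vehicle. Bidirectional curve fitting against DMSO baseline.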

Read-out in assay [10]: Cytochrome P450 (CYP2B6), CYP2B6 (gene 1555)
Description: LTEA_HepaRG_CYP2B6: Life Technologies and Expression Analysis (LTEA) Assay for Cytochrome P450 (CYP2B6) using HepaRG (AID 2283481). The method in brief: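 Differentiated human HepaRG cells in serum-free induction medium, dosed in duplicate for 48 h over 8 half-log concentrations topping at 100 uM (0.5% DMSO). CYP2B6 mRNA measured by TaqMan qRT-PCR, normalized to ACTB, GAPDH, POLR2A; bidirectional fit versus DMSO.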

Read-out in assay [11]: Cytochrome P450 2C19 (Homo sapiens) (UniProt P33261)
The assay can be described thus: LTEA_HepaRG_CYP2C19: Life Technologies and Expression Analysis (LTEA) Assay for CYP2C19 using HepaRG (AID 2283482). The method in brief: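 Differentiated HepaRG cells in serum-free induction medium exposed 48 h in duplicate, 8 concentrations from 100 uM by half-log steps in 0.5% DMSO. CYP2C19 mRNA measured by TaqMan qRT-PCR, normalized to ACTB, GAPDH, POLR2A. Bidirectional fit versus DMSO.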

Read-out in the next assay: CYP2C8 (gene 1558)
Description: LTEA_HepaRG_CYP2C8: Life Technologies and Expression Analysis (LTEA) Assay for CYP2C8 using HepaRG (AID 2283483). The method in brief:
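HepaRG (human liver line), 48 h chemical exposure, 8-pt half-log series from 100 uM, 0.5% DMSO vehicle. Readout: CYP2C8 transcript by qRT-PCR, housekeeping-normalized. Bidirectional fit vs DMSO baseline.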

Read-out in the next assay: CYP2E1 (gene 1571)
The assay can be described thus: LTEA_HepaRG_CYP2E1: Life Technologies and Expression Analysis (LTEA) Assay for CYP2E1 using HepaRG (AID 2283485). In a few lines:
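Readout is qRT-PCR of CYP2E1 mRNA, normalized to three housekeeping genes and fitted bidirectionally against 0.5% DMSO. HepaRG cells were dosed 48 h at eight concentrations, highest 100 uM with half-log dilutions.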

Read-out in assay [12]: Cytochrome P450 3A4 (Homo sapiens) (UniProt P08684)
The assay can be described thus: LTEA_HepaRG_CYP3A4: Life Technologies and Expression Analysis (LTEA) Assay for CYP3A4 using HepaRG (AID 2283487). In a few lines:
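CYP3A4 transcript measured by TaqMan qRT-PCR and normalized to three housekeeping genes after 48 h chemical exposure of human HepaRG cells. Top concentration 100 uM, half-log steps, 0.5% DMSO vehicle; gain or loss fitted against DMSO baseline.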

Read-out in assay [13]: DNA damage-inducible transcript 3 (DDIT3), DDIT3 (gene 1649)
The assay can be described thus: LTEA_HepaRG_DDIT3: Life Technologies and Expression Analysis (LTEA) Assay for DNA damage-inducible transcript 3 (DDIT3) using HepaRG (AID 2283488). The method in brief:
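Cells are human HepaRG liver cells treated for 48 h with eight half-log concentrations up to 100 uM in 0.5% DMSO. Transcript levels come from qRT-PCR normalized to three housekeeping genes, with activity fitted in both directions relative to vehicle.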

Calls of active or inactive are those of the source. Rule for the calls: active = hit-call score of the fitted dose curve at least 0.9, where 1 is the maximum; inactive = score below 0.9.

Sequence of Apoptosis regulator Bcl-2 (Homo sapiens) (P10415 whole entry, looked up): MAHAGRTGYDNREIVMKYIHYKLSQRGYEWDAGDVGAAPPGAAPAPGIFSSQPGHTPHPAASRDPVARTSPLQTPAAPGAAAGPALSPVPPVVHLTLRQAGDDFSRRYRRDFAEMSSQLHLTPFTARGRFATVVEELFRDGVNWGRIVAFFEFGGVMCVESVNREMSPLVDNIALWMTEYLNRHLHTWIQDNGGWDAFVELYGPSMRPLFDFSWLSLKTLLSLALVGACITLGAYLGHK
Sequence of Caspase-3 (Homo sapiens) (P42574 whole entry, looked up): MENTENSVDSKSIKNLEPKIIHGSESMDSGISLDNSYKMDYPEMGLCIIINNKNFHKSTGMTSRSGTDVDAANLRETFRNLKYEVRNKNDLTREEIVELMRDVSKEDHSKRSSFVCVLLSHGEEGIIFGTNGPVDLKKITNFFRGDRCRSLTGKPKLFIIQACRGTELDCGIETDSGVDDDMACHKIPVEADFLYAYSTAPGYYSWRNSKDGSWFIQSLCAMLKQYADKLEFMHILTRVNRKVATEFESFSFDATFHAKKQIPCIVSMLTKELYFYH
Sequence of Cytochrome P450 3A4 (Homo sapiens) (P08684 whole entry, looked up): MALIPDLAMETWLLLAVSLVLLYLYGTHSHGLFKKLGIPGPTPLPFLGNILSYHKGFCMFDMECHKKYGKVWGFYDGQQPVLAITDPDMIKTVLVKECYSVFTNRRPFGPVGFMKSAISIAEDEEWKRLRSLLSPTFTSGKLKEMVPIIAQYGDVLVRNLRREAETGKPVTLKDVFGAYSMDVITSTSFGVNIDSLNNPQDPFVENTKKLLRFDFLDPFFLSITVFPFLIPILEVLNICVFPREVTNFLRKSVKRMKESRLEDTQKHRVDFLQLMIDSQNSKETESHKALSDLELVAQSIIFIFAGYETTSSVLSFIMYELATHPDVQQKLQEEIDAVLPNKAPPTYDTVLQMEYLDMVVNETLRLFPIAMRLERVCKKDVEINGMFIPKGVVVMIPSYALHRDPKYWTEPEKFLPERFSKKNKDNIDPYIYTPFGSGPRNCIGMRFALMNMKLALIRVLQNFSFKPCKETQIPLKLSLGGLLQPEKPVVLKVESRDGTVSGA
Sequence of Cytochrome P450 2C19 (Homo sapiens) (P33261 whole entry, looked up): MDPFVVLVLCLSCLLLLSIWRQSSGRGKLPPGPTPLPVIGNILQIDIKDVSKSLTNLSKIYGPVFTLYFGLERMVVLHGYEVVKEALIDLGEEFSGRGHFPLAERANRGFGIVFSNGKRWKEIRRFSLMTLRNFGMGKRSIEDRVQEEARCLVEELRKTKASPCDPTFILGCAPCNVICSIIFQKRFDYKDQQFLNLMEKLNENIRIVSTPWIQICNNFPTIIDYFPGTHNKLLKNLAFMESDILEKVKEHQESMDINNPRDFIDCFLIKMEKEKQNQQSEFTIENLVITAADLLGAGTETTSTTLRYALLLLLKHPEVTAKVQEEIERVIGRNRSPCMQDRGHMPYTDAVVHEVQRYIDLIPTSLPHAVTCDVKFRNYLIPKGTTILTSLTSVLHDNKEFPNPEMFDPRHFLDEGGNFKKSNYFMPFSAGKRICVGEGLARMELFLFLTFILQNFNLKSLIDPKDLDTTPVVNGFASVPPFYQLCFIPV

On to `CCOC(=O)C(C)Oc1ccc(Oc2cnc3cc(Cl)ccc3n2)cc1` (centres undefined), for which the result (in assay [1]; in assay [2]; in assay [3]; in assay [4]; in the assay with BCL2L11 (gene 10018); in assay [5]) was inactive. In addition, the outcome (in assay [6]; with Caspase-3 (Homo sapiens); in [7]; in [9]; in assay [10]; in the assay with CYP2C8 (gene 1558)) was inactive. Besides, the outcome in assay [12] and in assay [13] was inactive. Moreover, the half-maximal activity concentration (AC50) (as a rule, the midpoint of the concentration-response curve, whichever way the signal moves) in assay [8] was 19.2 µM (active); in [11] it was 1.24 µM (active); with CYP2E1 (gene 1571), 20 µM (active).

On to `N[C@@H](Cc1cc(I)c(Oc2ccc(O)c(I)c2)c(I)c1)C(=O)O`, for which the compound was called inactive (in assay [1]; in [2]; in assay [3]; in the assay with BCL2L11 (gene 10018); in assay [6]; in the assay with Caspase-3 (Homo sapiens)). Besides, the compound was classed as inactive in assay [7] and in assay [9]. For the same compound, the half-maximal activity concentration (AC50) is 40 µM (active) in assay [4]; 69.9 µM (active) in [5]; 40 µM (active) in [10]; 61.6 µM (active) in assay [11]; 46.8 µM (active) in the assay with CYP2C8 (gene 1558); 0.00253 µM (active) with CYP2E1 (gene 1571).

Consider `CCSC(=O)N(CC(C)C)CC(C)C`, for which the compound was classed as inactive (in assay [1]; in assay [2]; in assay [3]; in assay [4]; with BCL2L11 (gene 10018); in assay [5]). Further, the outcome (in assay [6]; with Caspase-3 (Homo sapiens); in [7]; in [8]; in assay [9]; in assay [10]) was inactive. Moreover, the result (in assay [11]; in the assay with CYP2C8 (gene 1558); with CYP2E1 (gene 1571); in assay [12]) was inactive.

With `CCCN(CCC)C(=O)SCC`, the outcome (in [1]; in assay [2]; in [3]; in [4]; with BCL2L11 (gene 10018); in [5]) was inactive. Besides, the call (in assay [6]; with Caspase-3 (Homo sapiens); in [7]; in assay [8]; in assay [9]; in assay [11]) was inactive. The outcome (with CYP2C8 (gene 1558); with CYP2E1 (gene 1571); in assay [12]; in [13]) was inactive. Also, the concentration at half-maximal activity (AC50) in assay [10] is 11.4 µM (active).

For the origin of these results see PubChem BioAssay (EPA / NIEHS).
